Hits are enriched below; roughly 5.3% of the tested compounds scored in any of these assays.
Marburg entry inh – blocks Marburg virus binding to or entry into cells; Potency, µM (doses to about 37.8 µM), for inactives: top-dose activity change, negative = inhibition, actives largely listed as inhibitors; AID 540276; Marburg virus pseudotyped entry inhibition, cell reporter; 1.8% of 300,000 active; calls by dose curve; tested in HEK293 cells
FMDV inh – antivirals against foot and mouth disease virus | 1.2% of 410,000 active | FMDV antiviral cell-based qHTS | AID 1159524 | Potency, µM (highest dose often 57.9 µM), for the others: at the top dose activity change, negative = inhibition, usual class: inhibitors; calls by dose curve; tested in HEK293T cells; also: read-out not given here; nearly all actives have a fitted effect of over 45% in size
LASV entry inh – blocks Lassa virus binding to or entry into cells | Lassa virus pseudotype entry inhibition, cell reporter | Potency, µM (titrated, usually from 37.9 µM), without a hit: at the top dose activity change, negative = inhibition, most hits filed as inhibitors | 1.2% of 300,000 active | AID 540256; calls by dose curve; tested in HEK293 cells; also: nearly all actives have a fitted effect of over 50% in size
HCV inhibitor – inhibitors of hepatitis C virus infection; Potency, µM (titrated, usually from 41.8 µM), for the others: at the highest dose activity change, negative = inhibition, hits mostly inhibitors; Huh7.5.1 HCVcc-Cre infection, luciferase reporter, 44 h; 3.4% of 340,000 active; active = well fitted inhibition curve with a large enough effect; inconclusive = small, poorly fitted or top-dose-only effect, or another doubt; inactive = no such curve, though single readings can be large or run the other way
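Whole-lifecycle infectious HCVcc-Cre system; cells 1,000/well, compound then virus (~0.5 moi) added 4 h after plating, 44 h culture. Luciferase read 15 sec following 15 min substrate incubation, room temp.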
Vaccinia Venus – vaccinia inhibition (Venus reporter) | Vaccinia virus Venus reporter expression, fluorescence | Potency, µM (doses to about 36.5 µM), for the others: at the highest dose activity change, negative = inhibition, most hits filed as inhibitors | 0.46% of 330,000 active | AID 720580; calls by dose curve; tested in A549 cells; also: nearly all actives have a fitted effect of over 30% in size
Vaccinia mCherry – vaccinia inhibition (mCherry reporter) | Vaccinia virus mCherry reporter infection, fluorescence | Potency, µM (titrated, usually from 36.5 µM), for the others: top-dose activity change, negative = inhibition, usual class: inhibitors | 0.63% of 310,000 active; calls by dose curve; tested in A549 cells; also: nearly all actives have a fitted effect of over 35% in size
* hit, by the source's call; i = inactive; ? = inconclusive; . = no result shown; [ ] = dose if it differs, or a comment. % is scaled to controls: 0 for no effect and ±100 for the full control effect; potency is read from the fitted curve at half-maximal effect.

SMILES	Marburg entry inh	FMDV inh	LASV entry inh	HCV inhibitor	Vaccinia Venus	Vaccinia mCherry
CCCCNc1nc(Oc2ccc(OCC(N)=O)nn2)nc(N2CCOCC2)n1	0.2%[46.1 µM]	-8.6%	24.3%[46.1 µM]	.	-6.4%	-3.8%
CCCOC(=O)C(C)n1cnc2scc(-c3ccc(C)cc3)c2c1=O (centres undefined)	.	-4.4%	.	22.4µM*	.	.
N#CC(C#N)=C1C=CC=CN1/C(=C\c1ccco1)C(=O)c1ccc(Br)cc1	6.31µM*	10µM*	?	?	?	?
CCN(CC)c1nc(NC2CCN(C)CC2)c2cc(OC)c(OC)cc2n1	.	.	.	.	?	-35.9%
CCOC(=O)C1=C(CNCc2ccc(Cl)cc2)NC(=O)NC1c1ccccc1 (centres undefined)	-27.4%[46.1 µM]	-15.6%	-21.9%[46.1 µM]	.	-4.2%	-7.2%
COc1ccc(CCN(C)Cc2ccc(OC)c(OCc3ccccc3)c2)cc1OC	18.3µM*	-24.3%	-0.8%	-24.6%	.	.
Cc1ccc2sc(N(CCCN(C)C)C(=O)CCS(=O)(=O)c3ccccc3)nc2c1C	.	31.6µM*	.	?	.	.
COc1ccc2c(c1)[nH]c1c(N3CCSCC3)ncnc12	?	25.1µM*	?	-81.9%	-24.7%	?
COc1cccc(CN(C)C(=O)COc2cccc3c2OC(C)(C)C3)c1OC	-7.9%	0.0%	-4.9%	7.4%	-16.3%	i
Nc1ccn(C2OC(COC(=O)C34CC5CC(CC(C5)C3)C4)C(O)C2O)c(=O)n1 (centres undefined)	-7.8%	-12.4%	4.3%	-14.8%	?	0.316µM*
COc1ccccc1C(=O)Nc1ccc2c(c1)CCCN2C(=O)c1cccs1	?	0.0%	?	?	-20.8%	i
COc1cccc2sc(N(Cc3cccnc3)C(=O)c3ccc4c(c3)OCCO4)nc12	.	?	-8.4%[46.1 µM]	.	-10.0%[7.34 µM]	-8.3%[7.34 µM]
O=C(Nc1cccnc1)Nc1ccc(Br)cc1Cl	20.1%	3.6%	18.0%	11.2µM*	.	.
O=C(COC(=O)CSc1ccc(Cl)cc1)NCCc1ccccc1	17.9%	-13.9%	?	-2.9%	2.4%	-2.7%
CC(C)Cn1c(N)c(C(=O)CSc2nncs2)c(=O)n(C)c1=O	.	-12.3%	.	-9.3%	.	.
COCCCNCCCOc1ccc(Cl)cc1Br	16.4µM*	-7.6%	-18.3%	12.6µM*	.	.
COc1ccccc1C(=O)Nc1nc2ccccc2s1	.	1.78µM*	.	?	.	.
Cc1c(C(=O)N(Cc2ccccc2F)C2CCS(=O)(=O)C2)oc2ccccc12 (centres undefined)	?	0.0%	-17.0%[46.1 µM]	.	-17.8%	-13.2%
COc1ccc(/C=C/C(=O)c2ccccc2)cc1COc1ccccc1F	?	20µM*	-29.1%	?	.	.
CCCCOc1ccc(CS[C@@H](CC(=O)O)C(=O)O)cc1	4.6%	.	.	.	.	.
CC1=Nc2ccccc2/C1=C/c1nc(-c2ccc(C)s2)oc1O	.	4.5%	.	-6.5%	4.2%	i
COc1ccc(-n2c(C)cc(C(=O)CCl)c2C)cc1	.	28.2µM*	.	?	.	.
Cc1c(CCOC(=O)C23CC4CC(CC(C4)C2)C3)sc[n+]1Cc1ccccc1	2.3%	-8.8%	2.1%	-4.9%	-6.9%	-19.3%
Cc1cc(=O)c(C(=O)N(C)CCc2ccccn2)c2n1-c1ccccc1SC(c1ccsc1)C2 (centres undefined)	.	-7.0%	.	.	15.9%	0.6%
COc1ccc(Cl)cc1C(=O)C1CCCN(Cc2cnc(C)s2)C1 (centres undefined)	3.2%[46.1 µM]	-13.6%	11.2µM*	-14.5%	-16.5%	-11.2%

Compound activity as filed in PubChem.
